Several values for one entry are separate records, joined by “and”; a condition that tells them apart may be missing. Equal values may be shown once. This is part of a sample that, as a whole, favours compounds with a hit. Of some 83,000 tested, about 20% had one in any assay.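 96-well plates, one dose, 48 hours. Percent growth reported; active if below 10.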 Values without a mark were called inactive. Activity calls are given as the source filed them.

In one assay the test system is NCI-H23 lung. As to the kind of experiment: NCI-60 one-dose screen, 48 h (100 = growth as untreated, 0 = no growth, -100 = all killed). The note with it: 4.75 µM. As to the method: Growth inhibition of the NCI-H23 human Non-Small Cell Lung tumor cell line is measured as a screen for anti-cancer activity. Cells are grown in 96 well plates and exposed to the test compound for 48 hours. Compounds are tested at a single concentration, which is 10^-5 M for most compounds. The reported endpoint is percent growth (GI% or GIPRCNT), where numbers from 0 - 100% represent growth inhibition, and numbers from -100% - 0 represent cell death. For example, a value of 40 represents 60% growth inhibition. A value of 0 means no net growth occurred over the course of the experiment. A value of -40 indicates 40% of cells at the beginning of the experiment died by the end of the experiment. A value of -100 means all cells are dead at the end of the experiment.
NCI-60 Human Tumor Cell Lines Screen was performed using the standard one-dose NCI protocol, which is described in more detail at https://dtp.cancer.gov/discovery_development/nci-60/default.htm.
Compounds with GIPRCNT values below 10 were considered active. Activity score was based on GIPRCNT using the following formula: […]
Score is 0 for GIPRCNT values of 100 or above, 50 for GIPRCNT values of 0, and 100 for GIPRCNT values of -100.
For `CC(=O)OCC1OC([S-])C(OC(C)=O)C(OC(C)=O)C1OC(C)=O.[Au+].c1ccc(CN2[CH-]N(Cc3ccccc3)C(c3ccccc3)=C2c2ccccc2)cc1`, the growth is 3.45% (active).

The assay is the same for the next values; noted with them: 10 µM.
For `CC(=O)OCC1OC([S-])C(OC(C)=O)C(OC(C)=O)C1OC(C)=O.[Au+].c1ccc(CN2[CH-]N(Cc3ccccc3)C(c3ccccc3)=C2c2ccccc2)cc1`, the growth was 2.04% (active). On the same count and under the same terms, then `O=C(O)CCCc1ccc(N(CCCl)CCCl)cc1`, with 102% and 79.4%.

Staying with this assay, now noted: 10 µM unless noted.
Consider `C=C[Se]CC(=O)/C=C/c1ccccc1`, for which the growth is 70.1%. The same measure, in the same setting: then `O=C(O)c1ccc(=O)[nH]c1`, with 88.5% and 105%; and `COc1cc(/C=C\[N+](=O)[O-])ccc1OCc1ccccc1`, with 34.6%. Regarding `Nc1ccc(P(=O)(O)O)cc1`, the growth is 101% and 96.7%.

As for `COC(=O)CCP(CCC(=O)OC)c1ccccc1`, the growth was 102%.

With `O=C1c2ccccc2C(=O)N1N1CC1c1ccccc1` (stereo not given), the growth is 96.3%. On the same count and under the same terms, then `CCCC[C@H]1C(=O)O[C@H](C)[C@H](NC(=O)c2cccc(NC=O)c2O)C(=O)O[C@@H](C)[C@@H]1OC(=O)CC(C)C`, with 42%; and `CCCCn1c(=O)c(C(=O)NCc2ccccc2Cl)c(O)c2ccccc21`, with 54.1%.

On to `CC(C)CCC1C(=O)NC(=O)NC1=O`, for which the growth is 99.4%. As to `O=C(CCCN1CCC2(CC1)C(=O)NCN2c1ccccc1)c1ccc(F)cc1`, the growth is 95.1% and 49.3%. Still for that read-out and setting: to `Nc1ccc2c(c1)Cc1cc(N)ccc1-2` belongs 92.3%; to `Cc1cc[c-]cc1.Fc1c[c-]c(-c2ccccn2)c(F)c1.N#CCC[PH+](CCC#N)c1ccccc1.[Pt+2]`, 34.3%. For the compound `C=CC[PH+](c1ccccc1)c1ccccc1.C=CC[PH+](c1ccccc1)c1ccccc1.[Pt+2].[S-]c1nc2ccccc2[nH]1.[S-]c1nc2ccccc2[nH]1`, the growth was -12.4% (active). Same read-out and setting: then `O=C(NC1=NCC[Se]1)c1ccccc1O`, with 65.6%; and `CC[C@H](C)[C@H](NC(=O)[C@H]1CCCCN1C)C(=O)N(C)[C@H](C[C@@H](OC(C)=O)c1nc(C(=O)N[C@@H](Cc2ccccc2)C[C@H](C)C(=O)O)cs1)C(C)C`, with 25.9%. Take `CSc1cc(/C=C(\C)[C@@H]2C[C@@H]3O[C@]3(C)CCC[C@H](C)[C@H](O)[C@@H](C)C(=O)C(C)(C)[C@@H](O)CC(=O)O2)n(CCNC(=O)OC(C)(C)C)n1`: the growth is 61.4%. The same measure, in the same setting: to `C[C@]12CCc3nc(-c4ccc(O)c(O)c4)sc3C1=CC[C@@H]1[C@@H]2CC[C@]2(C)C(=O)CC[C@@H]12` belongs 69%. The same measure, in the same setting: to `CC1(C)N(Nc2ccccc2)C(=O)C2CCCN21` (stereo not given) belongs 97.2%; to `CCCCCCCCCCCCCCCCCCn1cc[n+](C)c1`, -48.9% (active) and -44.3% (active); to `CN1CCN(c2ccc(Cl)cc2)CC1`, 73.6%.

For the compound `O=S(OO)c1cc(Cl)c(O)c(Cl)c1` (stereo not given), the growth was 101%. Turning to `Nc1cccnc1`, the growth is 109%. As to `O=[N+]([O-])c1ccc2scc3c4ccccc4nc-3c2c1`, the growth was 30.7%.

Consider `Cn1cc(-c2csc(-c3cn(CCCCN4CCOCC4)c4ccc(F)cc34)n2)c2cccnc21`, for which the growth was 80.3%. The same measure, in the same setting: then `CC[C@H](C)[C@H](NC(=O)[C@H]1CCCCN1C)C(=O)N(C)[C@H](C[C@@H](OC(C)=O)c1nc(C(=O)NC23C4C5C2C2C3C4C52C(=O)OC)cs1)C(C)C` (stereo not given in full), with 18.6%; and `CC(=O)Cc1ccc2c(c1)OCO2`, with 93.9%; and `COc1cc2c(c(OC)c1OC)-c1ccc(O)cc1[C@@H](NC(C)=O)CC2`, with 37.7% and 13.8%. On the same count and under the same terms, to `N[C@@H](CCC(=O)CCl)C(=O)O` belongs 97.3% [20 µM]; to `COc1ccc(C(C#N)C(C)=O)cc1` (stereo not given), 97.9%; to `O=NN(c1ccccc1)c1ccccc1`, 98.3%. Same read-out and setting: then `C[C@@]12CCCc3coc(c31)C(=O)c1cc3c(cc12)C(=O)C1=C(NCCS1(=O)=O)C3=O`, with -36.4% (active); and `N#CC(C#N)=C(C#N)C#N`, with 106%; and `COCC1OC2OC3C(COC)OC(OC4C(COC)OC(OC5C(COC)OC(OC6C(COC)OC(OC7C(COC)OC(OC8C(COC)OC(OC1C(O)C2O)C(O)C8O)C(O)C7O)C(O)C6O)C(O)C5O)C(O)C4O)C(O)C3O` (stereo not given) (tested in a mixture with another compound), with 102%. Consider `C[C@]12CC[C@H]3[C@@H](C[C@@H]4SC(Nc5ccccc5)=N[C@@]45C/C(=N/O)CC[C@]35C)[C@@H]1CCC2=O`, for which the growth is 79.5%. On the same count and under the same terms, then `COC12CC3C4=CCOC5CC(=O)N6c7ccccc7C1(CCN2C4)C6C53` (stereo not given), with 102%; and `CCCCCCCCCCCCCCCC[N+](C)(C)Cc1ccccc1`, with 9.06% (active) and -49.4% (active).

Still in this assay, the particulars now being: 75 µM.
As to `O=C(O)CCCc1ccc(N(CCCl)CCCl)cc1`, the growth is 23.1%.

Source of the values: PubChem BioAssay (NCI).
